We go through 35 molecules from PubChem BioAssay (NCATS).

Structures are written as SMILES. Records with an inconclusive call do not appear. Activity calls are given as the source filed them. The call rests on the fitted dose curve; in most records, active means well fitted inhibition curve with a large enough effect; inconclusive means small, poorly fitted or top-dose-only effect; inactive means flat fitted curve, though single readings scatter.
Potency means the concentration at half of the fitted maximal effect.

In this experiment the test system is Zika virus NS2B-NS3 protease. As to the kind of experiment: Primary screen GU AMC qHTS for Zika virus inhibitors (AID 1347154). Further: nearly all actives have a fitted effect of over 70% in size.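 On activity change, negative = inhibition: 0% = no-inhibitor control and -100% = no-enzyme control.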 The note with it: Zika NS2B-NS3 unlinked protease, AMC fluorogenic substrate; series mostly up to 54.1 µM; activity change, negative = inhibition: at the top concentration. The method in brief:
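Unlinked Zika NS2B hydrophilic domain–NS3 protease complex at 25 nM in 10 mM Tris-HCl pH 8.0, 0.01% Tween 20, with an AMC peptide substrate. Fluorescence change (340/450 nm) over 15 min at room temperature, normalized to controls, fitted to 4-parameter Hill.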
Regarding `C[C@]12CC[C@@H]3c4ccc(O)cc4CC[C@H]3[C@H]1C[C@@H](O)[C@H]2O`, the “activity change, negative = inhibition” value is 6.48% (inactive).
Regarding `CCN(CC)CCOc1ccc(C(=C(Cl)c2ccccc2)c2ccccc2)cc1`, the “activity change, negative = inhibition” value is 5.42% (inactive).
With `O=C(CCc1ccc(O)cc1)c1c(O)cc(O)cc1O[C@@H]1O[C@H](CO)[C@H](O)[C@H](O)[C@H]1O`, the “activity change, negative = inhibition” value was -4.96% (inactive).
For `c1cc(-c2sc(-c3ccncc3)c(-c3ccncc3)c2-c2ccncc2)ccn1`, the “activity change, negative = inhibition” value was -0.495% (inactive).
For the molecule `N#CC1(c2ccc(NC(=O)c3cccnc3NCc3ccncc3)cc2)CCCC1`, the “activity change, negative = inhibition” value was -4.91% (inactive).
Take `COC(=O)N[C@H](C(=O)N1CCC[C@@H]1c1ncc(-c2ccc(-c3ccc(-c4cnc([C@@H]5CCCN5C(=O)[C@@H](NC(=O)OC)C(C)C)[nH]4)cc3)cc2)[nH]1)C(C)C`: the Potency is 30.4 µM (active).
As for `Cc1c[nH]c(C=C2C(=O)Nc3ccccc32)c1CCC(=O)O`, the “activity change, negative = inhibition” value was -16.6% (inactive).
As to `O=C(O)Cc1cccc2ccccc12`, the Potency entry was “inactive”.
On to `CC[C@@]1(O)C[C@H](O[C@H]2C[C@H](N(C)C)[C@H](O[C@H]3C[C@H](O)[C@H](O[C@H]4CCC(=O)[C@H](C)O4)[C@H](C)O3)[C@H](C)O2)c2c(cc3c(c2O)C(=O)c2c(O)cccc2C3=O)[C@@H]1C(=O)OC`, for which the “activity change, negative = inhibition” value was 8.37% (inactive).
Turning to `CON=C(C(=O)N[C@@H]1C(=O)N2C(C(=O)OCOC(=O)C(C)(C)C)=C(C=Cc3scnc3C)CS[C@H]12)c1csc(N)n1`, the “activity change, negative = inhibition” value was 12.5% (inactive).
Consider `CC(C)C[C@H](CC(=O)O)C(=O)N[C@@H](Cc1c[nH]c2ccccc12)C(=O)N[C@@H](C)c1ccccc1`, for which the “activity change, negative = inhibition” value is -4.2% (inactive).
On the same count and under the same terms, for `COc1cc(O)c2c(c1)C(=O)c1cc(C)cc(O)c1C2=O` the value was 8.41% [at 25.8 µM] (inactive); for `CCC(=O)O[C@]1(C(=O)CO)CC[C@H]2[C@@H]3CCC4=CC(=O)CC[C@]4(C)[C@@H]3CC[C@@]21C`, -3.46% (inactive); for `CC(C(=O)O)c1ccc(-c2ccccc2)c(F)c1` (stereo not given), -0.377% (inactive).
Take `COc1ccc(-c2oc3c(CC=C(C)C)c(OC4O[C@H](CO)[C@@H](O)[C@H](O)[C@@H]4O)cc(O)c3c(=O)c2OC2O[C@@H](C)[C@H](O)[C@@H](O)[C@@H]2O)cc1` (stereo not given in full): the “activity change, negative = inhibition” value was -13% (inactive).
For the molecule `Nc1ncnc2ccccc12`, the “activity change, negative = inhibition” value is 11.1% (inactive).
`O=C(O)c1cc(O)c2c(c1)C(=O)c1cccc(O)c1C2=O`: the Potency is 24.8 µM (active).
Consider `Cc1ccc(/C=N/NC(=O)c2ccccc2Oc2ccccc2)o1`, for which the “activity change, negative = inhibition” value was -12.9% (inactive).
For the molecule `COc1cc(NC(=O)c2ccc(-c3ccc(Cl)cc3)o2)cc(OC)c1`, the “activity change, negative = inhibition” value is 7.29% (inactive).
For the molecule `Cc1ccc(C(C)(O)c2nc3ccccc3s2)c(C)c1` (stereo not given), the “activity change, negative = inhibition” value was -3.95% (inactive).
Take `CCNc1cc(NC2CCC(O)CC2)nc(Nc2ccc3c(ccn3Cc3ccccc3)c2)n1` (stereo not given): the “activity change, negative = inhibition” value was 12.1% (inactive).
Still for that read-out and setting: for `O=c1c(-c2ccc(O)cc2)coc2cc(O[C@@H]3O[C@H](CO)[C@H](O)[C@H](O)[C@H]3O)ccc12` the value was 10.6% (inactive); for `CCC(CC)[C@H](NC(C)=O)[C@@H]1[C@H](O)[C@@H](C(=O)O)C[C@@H]1N=C(N)N`, 3.88% (inactive).
As to `O=c1cc(-c2cccc3c2Sc2ccccc2S3)oc(N2CCOCC2)c1`, the “activity change, negative = inhibition” value is -18.9% (inactive).
In the case of `NC(=O)NN=Cc1ccc([N+](=O)[O-])o1`, the “activity change, negative = inhibition” value was -2.99% (inactive).
Take `C[C@@H]1CCN(C(=O)CC#N)C[C@H]1N(C)c1ncnc2[nH]ccc12`: the “activity change, negative = inhibition” value was -3.66% (inactive).
`COc1ccc2c3c1OC1C[C@@H](O)C=C[C@@]31CCN(C)C2` (stereo not given in full): the “activity change, negative = inhibition” value is -5.16% (inactive).
Still for that read-out and setting: for `C[C@]12CCC3c4ccc(O)cc4CCC3C1CCC2=O` (stereo not given in full) the value was 9.11% (inactive).
`CCOC1OC(=O)C[C@H]1NC(=O)[C@@H]1CCCN1C(=O)[C@@H](NC(=O)c1ccc(N)c(Cl)c1)C(C)(C)C` (stereo not given in full): the “activity change, negative = inhibition” value was 7.2% (inactive).
In the case of `Nc1ncnc2c1ncn2[C@@H]1O[C@H](CO)C[C@@H]1O`, the “activity change, negative = inhibition” value is 4.07% (inactive).
Take `NC1CCC(Nc2nc(Nc3ccc(C(=O)N4CCCCC4)cc3)c3ncn(-c4cccc(F)c4)c3n2)CC1` (stereo not given): the “activity change, negative = inhibition” value is 2.5% (inactive).
On to `COc1ccc(-n2c(C)c([N+](=O)[O-])c3ccc(O)cc32)cc1`, for which the “activity change, negative = inhibition” value is 2.69% (inactive).
Consider `COc1cccc2c1CCCC2CCCN1CCN(C2CCCCC2)CC1` (stereo not given), for which the Potency result is “inactive”.
As to `O=C(N[C@@H](c1ccccc1)[C@@H]1CCCCN1)c1cccc(C(F)(F)F)c1Cl`, the “activity change, negative = inhibition” value is -0.535% (inactive).
For the molecule `NC(CO)(CO)CCc1ccc(Sc2cccc(OCc3ccccc3)c2)cc1Cl`, the “activity change, negative = inhibition” value is 4.67% (inactive).
